Test results as given in PubChem BioAssay.
Unmarked numbers belong to inactive results. No rule for the calls is given here.

The compounds below were run against Pantothenate synthetase (Mycobacterium tuberculosis (strain ATCC 25618 / H37Rv)) (UniProt P9WIL5) (assay: Coupled enzyme confirmation of inhibitors against recombinant Mtb PanC (AID 375;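 also: 0% = full reaction with vehicle and 100% = no enzyme background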)). Settings: coupled enzyme assay; at 10 µM, stronger effect = higher value.
Pantothenate synthetase (Mycobacterium tuberculosis (strain ATCC 25618 / H37Rv)), sequence (P9WIL5 whole entry, looked up): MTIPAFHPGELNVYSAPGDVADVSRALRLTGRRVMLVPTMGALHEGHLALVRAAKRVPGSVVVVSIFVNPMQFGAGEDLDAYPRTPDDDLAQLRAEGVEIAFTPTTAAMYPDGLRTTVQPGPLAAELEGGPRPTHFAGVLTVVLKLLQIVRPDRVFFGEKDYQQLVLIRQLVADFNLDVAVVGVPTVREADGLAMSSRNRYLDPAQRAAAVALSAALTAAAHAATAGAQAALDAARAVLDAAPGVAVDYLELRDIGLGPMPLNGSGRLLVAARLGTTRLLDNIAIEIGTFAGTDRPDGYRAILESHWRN

Row | SMILES | inhibition [%]
1 | CN(C)/C=C1\N=C(c2ccc3c(c2)OCO3)OC1=O | 0
2 | Cc1cc(C)nc(NC2=NCC(=O)N2c2ccccc2Br)n1 | 0
3 | NC(=O)NC(=O)CSc1cccc(C(F)(F)F)c1 | 0
4 | CCCSc1nc2c(c(=O)[nH]c(=O)n2C)n1CCc1ccccc1 | 5
5 | Cc1cccc(COc2ccc(/C(O)=C3\C(=O)C(=O)N(CCN(C)C)C3c3ccncc3)cc2)c1 (stereo not drawn) | 13
6 | CCCN(CCC)S(=O)(=O)c1ccc(C(=O)O)cc1 | 0
7 | Cc1ccccc1Cn1cc(/C=N/n2cnnc2)c2ccccc21 | 0
8 | Cc1ccc(C(C)n2cc(C(=O)NCCN3CCN(C)CC3)nn2)cc1 (stereo not drawn) | 0
9 | CC(C)=CCCC(C)NC(=O)NC1CCCCC1 (stereo not drawn) | 0
10 | COC(=O)c1ccc(N2C(=O)CC(N3CCN(C(=O)c4ccco4)CC3)C2=O)cc1 (stereo not drawn) | 0
11 | Cc1ccc(S(=O)(=O)NC(C)C(=O)Nc2ccc(C(N)=O)cc2)cc1 (stereo not drawn) | 0
12 | Cc1nn(-c2ccc(F)cc2)c2sc(C(=O)N3CCCCCC3)cc12 | 0
13 | Cc1cc(NC(=O)c2ccccc2)ncc1NC(=O)c1ccco1 | 0
14 | COc1ccc(-n2nnnc2-c2cccc(OC)c2)cc1 | 0
15 | COCc1cc(C)c2c(N)c(C#N)sc2n1 | 1
16 | C=C(c1ccc(O)cc1)c1ccc(O)cc1 | 0
17 | CCCCCC1NC(=O)NC1CCCCCC(=O)O (stereo not drawn) | 0
18 | CC(C)CCN1CC(C(=O)NCc2ccccc2)CC1=O (stereo not drawn) | 0
